Test results: PMC7862700, “An all-to-all approach to the identification of sequence-specific readers for epigenetic DNA modifications on cytosine”

What was measured:
Assay in all cases: DAPPL (digital affinity profiling via proximity ligation, sequencing); 10 mM Tris-HCl pH 7.5, 50 mM NaCl, 1 mM DTT, 4% glycerol, room temperature, 30 min; GST-TFs on glutathione beads, 16-mer random dsDNA library, 0.1% formaldehyde crosslink after washing; high values mean tight binding
[1] = target: T1, FLI1 (Homo sapiens, UniProt Q01543 1-452); settings: protein: recombinant; tags: N-terminal GST; dsDNA, one strand shown
T1 sequence: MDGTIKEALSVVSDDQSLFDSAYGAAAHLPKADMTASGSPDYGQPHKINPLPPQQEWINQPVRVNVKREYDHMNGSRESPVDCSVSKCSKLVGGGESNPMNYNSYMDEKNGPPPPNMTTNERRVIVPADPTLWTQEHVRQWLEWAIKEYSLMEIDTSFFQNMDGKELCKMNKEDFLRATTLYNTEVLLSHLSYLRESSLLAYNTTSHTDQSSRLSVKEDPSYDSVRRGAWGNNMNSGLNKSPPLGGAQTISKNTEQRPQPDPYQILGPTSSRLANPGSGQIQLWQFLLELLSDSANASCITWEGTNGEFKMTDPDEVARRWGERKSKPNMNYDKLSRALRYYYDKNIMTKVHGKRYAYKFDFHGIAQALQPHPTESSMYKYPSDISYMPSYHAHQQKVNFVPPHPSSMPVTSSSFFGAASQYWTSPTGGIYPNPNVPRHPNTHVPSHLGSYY
Method in brief: (§1)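 A tag-only sample was pooled with DNA-barcoded human transcription factors that had been expressed in yeast as GST fusions and captured on glutathione beads. The pools were incubated for 30 min at room temperature with 200 nmole of a random double-stranded 16-mer DNA library in Tris/NaCl/DTT/glycerol buffer, then washed, crosslinked with 0.1% formaldehyde, proximity-ligated (BsaI/T4 ligase, 1 h, 37 °C), PCR-amplified and sequenced on an Illumina NextSeq500. Binding signal is each hexamer's read frequency for a factor divided by its frequency for the tag-only sample.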

[2] = target: T2, ELK1 (Homo sapiens, UniProt P19419 1-428); settings: protein: recombinant; tags: N-terminal GST; dsDNA, one strand shown
T2 sequence: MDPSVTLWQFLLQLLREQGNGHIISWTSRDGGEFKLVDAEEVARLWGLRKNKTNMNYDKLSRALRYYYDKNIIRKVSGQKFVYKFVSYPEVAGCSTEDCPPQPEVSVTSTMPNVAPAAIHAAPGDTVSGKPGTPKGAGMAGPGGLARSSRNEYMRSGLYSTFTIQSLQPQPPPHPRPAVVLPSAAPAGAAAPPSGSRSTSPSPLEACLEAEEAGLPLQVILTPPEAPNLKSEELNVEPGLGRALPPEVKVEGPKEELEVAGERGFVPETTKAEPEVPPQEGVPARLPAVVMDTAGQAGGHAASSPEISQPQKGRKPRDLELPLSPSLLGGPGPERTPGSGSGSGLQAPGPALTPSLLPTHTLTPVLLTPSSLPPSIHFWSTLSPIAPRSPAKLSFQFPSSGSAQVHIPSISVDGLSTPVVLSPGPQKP
Method in brief: as §1

[3] = target: T3, GABPA (Homo sapiens, UniProt Q06546 1-454); settings: protein: recombinant; tags: N-terminal GST; dsDNA, one strand shown
T3 sequence: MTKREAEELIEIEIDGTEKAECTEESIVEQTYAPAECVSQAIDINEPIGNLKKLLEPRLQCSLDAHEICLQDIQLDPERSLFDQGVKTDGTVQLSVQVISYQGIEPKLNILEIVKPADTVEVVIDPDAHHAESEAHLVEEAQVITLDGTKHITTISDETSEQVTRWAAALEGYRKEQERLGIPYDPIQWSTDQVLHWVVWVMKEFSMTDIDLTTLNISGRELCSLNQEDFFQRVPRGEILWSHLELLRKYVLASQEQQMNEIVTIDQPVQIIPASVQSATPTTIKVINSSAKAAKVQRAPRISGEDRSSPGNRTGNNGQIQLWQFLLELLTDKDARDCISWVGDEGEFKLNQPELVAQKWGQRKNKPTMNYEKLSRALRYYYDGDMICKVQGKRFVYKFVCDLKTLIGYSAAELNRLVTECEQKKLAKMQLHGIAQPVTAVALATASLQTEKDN
Method in brief: as §1

[4] = target: T4, ERG (Homo sapiens, UniProt P11308 1-479); settings: protein: recombinant; tags: N-terminal GST; dsDNA, one strand shown
T4 sequence: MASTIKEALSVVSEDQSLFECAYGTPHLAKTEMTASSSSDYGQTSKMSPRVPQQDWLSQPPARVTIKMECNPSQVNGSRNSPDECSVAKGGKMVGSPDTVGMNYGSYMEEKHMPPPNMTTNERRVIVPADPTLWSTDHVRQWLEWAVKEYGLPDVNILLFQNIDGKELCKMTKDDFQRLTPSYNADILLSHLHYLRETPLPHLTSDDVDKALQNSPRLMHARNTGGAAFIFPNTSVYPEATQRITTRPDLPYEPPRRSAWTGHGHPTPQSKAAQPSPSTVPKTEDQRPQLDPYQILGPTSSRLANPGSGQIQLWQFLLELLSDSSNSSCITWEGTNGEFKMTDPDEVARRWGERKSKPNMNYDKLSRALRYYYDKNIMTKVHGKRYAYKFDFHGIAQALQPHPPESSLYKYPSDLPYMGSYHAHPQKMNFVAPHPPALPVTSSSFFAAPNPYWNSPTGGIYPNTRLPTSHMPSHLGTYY
Method in brief: as §1

[5] = target: ELF1 (Homo sapiens, UniProt P32519 1-619); settings: protein: recombinant; tags: N-terminal GST; dsDNA, one strand shown
Method in brief: as §1

[6] = target: T5, EHF (Homo sapiens, UniProt Q9NZC4 1-300); settings: protein: recombinant; tags: N-terminal GST; dsDNA, one strand shown
T5 sequence: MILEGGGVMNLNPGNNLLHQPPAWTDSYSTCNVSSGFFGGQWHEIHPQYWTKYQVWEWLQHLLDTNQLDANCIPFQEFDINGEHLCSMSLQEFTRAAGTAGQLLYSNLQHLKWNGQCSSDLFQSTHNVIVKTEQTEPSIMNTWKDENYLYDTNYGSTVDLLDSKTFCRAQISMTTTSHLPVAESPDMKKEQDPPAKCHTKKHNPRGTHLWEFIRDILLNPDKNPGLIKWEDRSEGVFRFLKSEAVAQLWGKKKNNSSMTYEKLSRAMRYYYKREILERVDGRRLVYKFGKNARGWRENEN
Method in brief: as §1

[7] = target: SPI1 (Homo sapiens, UniProt P17947 1-270); settings: protein: recombinant; tags: N-terminal GST; dsDNA, one strand shown
Method in brief: as §1

[8] = target: SPIB (Homo sapiens, UniProt Q01892 1-262); settings: protein: recombinant; tags: N-terminal GST; dsDNA, one strand shown
Method in brief: as §1

[9] = target: T6, ELK3 (Homo sapiens, UniProt P41970 1-407); settings: protein: recombinant; tags: N-terminal GST; dsDNA, one strand shown
T6 sequence: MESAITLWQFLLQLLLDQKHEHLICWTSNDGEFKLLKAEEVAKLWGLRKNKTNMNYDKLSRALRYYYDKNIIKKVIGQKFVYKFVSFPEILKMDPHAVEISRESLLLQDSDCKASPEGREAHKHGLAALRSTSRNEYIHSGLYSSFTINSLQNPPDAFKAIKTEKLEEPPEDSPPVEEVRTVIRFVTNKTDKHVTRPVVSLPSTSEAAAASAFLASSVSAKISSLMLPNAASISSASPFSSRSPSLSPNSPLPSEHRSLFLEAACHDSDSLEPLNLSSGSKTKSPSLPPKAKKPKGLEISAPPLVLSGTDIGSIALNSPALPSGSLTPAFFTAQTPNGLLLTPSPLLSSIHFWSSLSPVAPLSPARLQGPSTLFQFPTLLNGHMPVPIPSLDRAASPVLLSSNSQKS
Method in brief: as §1

[10] = target: T7, FEV (Homo sapiens, UniProt Q99581 1-238); settings: protein: recombinant; tags: N-terminal GST; dsDNA, one strand shown
T7 sequence: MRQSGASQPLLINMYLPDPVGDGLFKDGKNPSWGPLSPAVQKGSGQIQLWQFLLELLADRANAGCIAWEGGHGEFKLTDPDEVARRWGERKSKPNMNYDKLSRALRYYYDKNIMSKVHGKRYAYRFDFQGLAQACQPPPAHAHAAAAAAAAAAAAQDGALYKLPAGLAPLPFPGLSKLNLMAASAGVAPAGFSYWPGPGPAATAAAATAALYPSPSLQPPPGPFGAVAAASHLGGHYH
Method in brief: as §1

[11] = target: ETV5 (Homo sapiens, UniProt P41161 1-510); settings: protein: recombinant; tags: N-terminal GST; dsDNA, one strand shown
Method in brief: as §1

[12] = target: HSF1 (Homo sapiens, UniProt Q00613 1-529); settings: protein: recombinant; tags: N-terminal GST; chain copies: 3; dsDNA, one strand shown
Method in brief: as §1

[13] = target: T8, SPIC (Homo sapiens, UniProt Q8N5J4 1-248); settings: protein: recombinant; tags: N-terminal GST; dsDNA, one strand shown
T8 sequence: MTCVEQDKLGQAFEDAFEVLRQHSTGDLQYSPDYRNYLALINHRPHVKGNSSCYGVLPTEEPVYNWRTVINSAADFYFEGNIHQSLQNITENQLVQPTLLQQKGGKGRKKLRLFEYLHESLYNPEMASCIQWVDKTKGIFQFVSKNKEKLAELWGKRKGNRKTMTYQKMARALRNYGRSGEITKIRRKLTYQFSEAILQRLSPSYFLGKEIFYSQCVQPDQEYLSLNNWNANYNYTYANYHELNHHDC
Method in brief: as §1

[14] = target: ELF4 (Homo sapiens, UniProt Q99607 1-663); settings: protein: recombinant; tags: N-terminal GST; dsDNA, one strand shown
Method in brief: as §1

[15] = target: T9, ELK4 (Homo sapiens, UniProt P28324-2 1-405); settings: protein: recombinant; tags: N-terminal GST; dsDNA, one strand shown
T9 sequence: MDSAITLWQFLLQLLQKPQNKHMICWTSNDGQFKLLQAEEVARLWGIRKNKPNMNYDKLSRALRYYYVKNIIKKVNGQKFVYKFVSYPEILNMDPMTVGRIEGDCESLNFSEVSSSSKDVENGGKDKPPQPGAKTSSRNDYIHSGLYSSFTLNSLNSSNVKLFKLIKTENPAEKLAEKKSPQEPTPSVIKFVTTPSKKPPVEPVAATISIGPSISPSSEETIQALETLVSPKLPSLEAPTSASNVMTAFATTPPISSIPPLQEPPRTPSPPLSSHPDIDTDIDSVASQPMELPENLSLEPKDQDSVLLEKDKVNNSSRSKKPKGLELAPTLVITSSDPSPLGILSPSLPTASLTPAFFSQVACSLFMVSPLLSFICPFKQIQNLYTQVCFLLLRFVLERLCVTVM
Method in brief: as §1

[16] = target: T10, ETV2 (Homo sapiens, UniProt O00321 1-342); settings: protein: recombinant; tags: N-terminal GST; dsDNA, one strand shown
T10 sequence: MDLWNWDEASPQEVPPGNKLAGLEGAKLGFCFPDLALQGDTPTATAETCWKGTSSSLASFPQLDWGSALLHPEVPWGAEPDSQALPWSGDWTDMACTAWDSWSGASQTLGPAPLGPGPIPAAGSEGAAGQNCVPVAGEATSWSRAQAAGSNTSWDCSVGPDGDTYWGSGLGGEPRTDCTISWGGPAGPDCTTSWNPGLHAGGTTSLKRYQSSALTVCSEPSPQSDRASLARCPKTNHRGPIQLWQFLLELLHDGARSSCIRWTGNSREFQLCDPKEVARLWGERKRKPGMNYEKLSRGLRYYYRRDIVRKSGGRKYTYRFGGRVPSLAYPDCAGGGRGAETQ
Method in brief: as §1

[17] = target: T11, ELF3 (Homo sapiens, UniProt P78545 1-371); settings: protein: recombinant; tags: N-terminal GST; dsDNA, one strand shown
T11 sequence: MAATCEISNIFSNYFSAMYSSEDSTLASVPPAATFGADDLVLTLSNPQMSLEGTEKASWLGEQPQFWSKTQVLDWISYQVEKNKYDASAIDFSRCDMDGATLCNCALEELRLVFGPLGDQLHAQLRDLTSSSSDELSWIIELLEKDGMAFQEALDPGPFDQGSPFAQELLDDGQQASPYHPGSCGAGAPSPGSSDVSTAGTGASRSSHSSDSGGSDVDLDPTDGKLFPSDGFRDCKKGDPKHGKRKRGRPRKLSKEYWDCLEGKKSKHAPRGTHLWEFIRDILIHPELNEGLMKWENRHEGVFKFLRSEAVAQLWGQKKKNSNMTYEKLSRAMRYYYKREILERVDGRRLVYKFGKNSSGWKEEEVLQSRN
Method in brief: as §1

[18] = target: CRX (Homo sapiens, UniProt O43186 1-299); settings: protein: recombinant; tags: N-terminal GST; dsDNA, one strand shown
Method in brief: as §1

[19] = target: ETV1 (Homo sapiens, UniProt P50549 1-477); settings: protein: recombinant; tags: N-terminal GST; dsDNA, one strand shown
Method in brief: as §1

Chain of ELF4 (Q99607 whole entry): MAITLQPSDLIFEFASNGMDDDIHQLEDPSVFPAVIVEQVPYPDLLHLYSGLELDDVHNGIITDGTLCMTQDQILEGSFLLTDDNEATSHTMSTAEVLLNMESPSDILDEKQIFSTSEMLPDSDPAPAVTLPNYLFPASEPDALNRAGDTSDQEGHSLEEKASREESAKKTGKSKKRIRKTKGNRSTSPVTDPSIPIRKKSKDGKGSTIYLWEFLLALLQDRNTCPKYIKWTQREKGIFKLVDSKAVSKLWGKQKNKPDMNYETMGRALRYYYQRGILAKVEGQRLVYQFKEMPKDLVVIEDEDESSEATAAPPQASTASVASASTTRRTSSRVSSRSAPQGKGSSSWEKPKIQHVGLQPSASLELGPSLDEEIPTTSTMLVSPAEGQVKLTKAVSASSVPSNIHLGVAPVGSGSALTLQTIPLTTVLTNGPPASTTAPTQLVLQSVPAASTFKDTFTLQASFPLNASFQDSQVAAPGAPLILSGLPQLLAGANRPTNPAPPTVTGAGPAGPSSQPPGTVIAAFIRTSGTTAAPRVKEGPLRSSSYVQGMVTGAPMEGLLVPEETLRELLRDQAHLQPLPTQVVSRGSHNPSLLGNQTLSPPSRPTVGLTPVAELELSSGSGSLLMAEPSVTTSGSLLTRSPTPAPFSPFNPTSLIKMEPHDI
Chain of HSF1 (Q00613 whole entry): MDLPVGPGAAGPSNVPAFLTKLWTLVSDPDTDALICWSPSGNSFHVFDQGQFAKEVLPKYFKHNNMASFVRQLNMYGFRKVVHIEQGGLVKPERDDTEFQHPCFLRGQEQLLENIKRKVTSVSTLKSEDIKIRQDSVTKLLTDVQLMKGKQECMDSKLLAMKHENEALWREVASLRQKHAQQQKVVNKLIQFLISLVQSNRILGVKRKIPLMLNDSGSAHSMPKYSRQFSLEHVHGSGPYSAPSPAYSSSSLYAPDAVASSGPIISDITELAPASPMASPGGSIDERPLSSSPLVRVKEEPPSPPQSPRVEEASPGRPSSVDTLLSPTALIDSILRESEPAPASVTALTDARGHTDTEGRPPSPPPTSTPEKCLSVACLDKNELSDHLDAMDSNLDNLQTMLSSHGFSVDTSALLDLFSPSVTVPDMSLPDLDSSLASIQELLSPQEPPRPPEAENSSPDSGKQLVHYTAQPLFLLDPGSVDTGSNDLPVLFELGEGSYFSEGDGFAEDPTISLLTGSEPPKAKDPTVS
Chain of ELF1 (P32519 whole entry): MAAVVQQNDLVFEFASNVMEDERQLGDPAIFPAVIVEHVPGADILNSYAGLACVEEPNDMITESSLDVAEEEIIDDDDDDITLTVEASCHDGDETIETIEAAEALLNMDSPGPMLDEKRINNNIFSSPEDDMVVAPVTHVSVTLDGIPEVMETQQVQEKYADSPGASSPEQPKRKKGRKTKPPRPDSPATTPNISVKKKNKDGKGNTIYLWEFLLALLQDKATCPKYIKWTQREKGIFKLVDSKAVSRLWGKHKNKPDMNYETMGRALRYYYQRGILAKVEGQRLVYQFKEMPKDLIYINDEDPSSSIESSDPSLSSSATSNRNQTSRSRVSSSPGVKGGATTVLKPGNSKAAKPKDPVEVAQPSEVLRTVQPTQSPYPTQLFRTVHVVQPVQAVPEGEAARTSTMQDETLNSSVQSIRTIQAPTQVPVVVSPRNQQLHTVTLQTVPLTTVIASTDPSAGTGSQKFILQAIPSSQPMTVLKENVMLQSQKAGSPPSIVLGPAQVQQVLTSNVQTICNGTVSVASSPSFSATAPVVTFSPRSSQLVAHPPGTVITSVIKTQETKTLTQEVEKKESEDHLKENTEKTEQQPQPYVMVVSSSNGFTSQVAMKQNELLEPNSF
Chain of ETV1 (P50549 whole entry): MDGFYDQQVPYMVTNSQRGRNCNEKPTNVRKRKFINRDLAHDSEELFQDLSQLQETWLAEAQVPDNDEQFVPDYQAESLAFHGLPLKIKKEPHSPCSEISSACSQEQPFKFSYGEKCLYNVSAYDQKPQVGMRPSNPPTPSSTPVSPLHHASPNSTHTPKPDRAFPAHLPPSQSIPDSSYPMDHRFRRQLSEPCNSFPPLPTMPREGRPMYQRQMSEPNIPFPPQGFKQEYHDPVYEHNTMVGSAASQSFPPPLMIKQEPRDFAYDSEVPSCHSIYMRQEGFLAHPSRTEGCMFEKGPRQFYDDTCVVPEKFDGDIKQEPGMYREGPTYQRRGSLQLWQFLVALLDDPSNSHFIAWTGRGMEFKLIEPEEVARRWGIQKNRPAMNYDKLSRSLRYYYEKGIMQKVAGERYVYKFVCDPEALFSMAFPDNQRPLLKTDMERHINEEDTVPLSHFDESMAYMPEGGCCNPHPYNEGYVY
Chain of SPIB (Q01892 whole entry): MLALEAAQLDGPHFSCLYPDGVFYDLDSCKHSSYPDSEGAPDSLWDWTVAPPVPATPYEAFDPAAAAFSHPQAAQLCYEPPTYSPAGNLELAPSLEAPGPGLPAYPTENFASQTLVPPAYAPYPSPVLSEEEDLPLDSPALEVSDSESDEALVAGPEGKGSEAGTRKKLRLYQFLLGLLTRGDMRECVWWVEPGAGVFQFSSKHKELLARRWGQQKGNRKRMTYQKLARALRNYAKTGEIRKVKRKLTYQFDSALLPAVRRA
Chain of CRX (O43186 whole entry): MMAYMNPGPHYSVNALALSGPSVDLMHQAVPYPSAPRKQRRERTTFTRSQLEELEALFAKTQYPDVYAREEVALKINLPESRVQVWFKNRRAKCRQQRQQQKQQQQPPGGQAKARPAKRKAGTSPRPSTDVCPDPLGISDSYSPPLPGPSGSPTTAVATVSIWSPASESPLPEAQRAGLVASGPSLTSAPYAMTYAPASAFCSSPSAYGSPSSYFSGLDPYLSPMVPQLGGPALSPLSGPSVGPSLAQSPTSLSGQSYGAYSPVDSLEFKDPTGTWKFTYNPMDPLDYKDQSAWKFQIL
Chain of ETV5 (P41161 whole entry): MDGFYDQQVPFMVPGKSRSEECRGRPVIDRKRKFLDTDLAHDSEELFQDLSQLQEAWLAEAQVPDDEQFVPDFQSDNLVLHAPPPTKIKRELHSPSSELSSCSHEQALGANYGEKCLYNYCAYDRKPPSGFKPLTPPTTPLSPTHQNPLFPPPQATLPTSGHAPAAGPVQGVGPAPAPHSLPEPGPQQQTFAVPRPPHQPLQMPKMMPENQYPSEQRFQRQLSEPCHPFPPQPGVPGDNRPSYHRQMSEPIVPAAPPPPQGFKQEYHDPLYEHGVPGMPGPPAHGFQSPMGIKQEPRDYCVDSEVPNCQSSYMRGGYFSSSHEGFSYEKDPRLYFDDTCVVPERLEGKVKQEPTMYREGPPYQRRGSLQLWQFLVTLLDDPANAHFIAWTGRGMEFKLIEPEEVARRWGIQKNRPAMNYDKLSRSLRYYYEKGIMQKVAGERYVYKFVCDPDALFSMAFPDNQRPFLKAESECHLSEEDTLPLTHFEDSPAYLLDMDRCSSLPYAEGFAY

For TGTTCC, the binding signal [1] was 1.69 fold enrichment (6-mer frequency, TF over GST control), the binding signal [2] was 1.61 fold enrichment (6-mer frequency, TF over GST control) and the binding signal [3] was 1.74 fold enrichment (6-mer frequency, TF over GST control). For the same sequence, the binding signal [4] was 1.68 fold enrichment (6-mer frequency, TF over GST control), the binding signal [5] was 1.66 fold enrichment (6-mer frequency, TF over GST control) and the binding signal [6] was 1.83 fold enrichment (6-mer frequency, TF over GST control). The binding signal [7] was 1.81 fold enrichment (6-mer frequency, TF over GST control), the binding signal [8] was 1.8 fold enrichment (6-mer frequency, TF over GST control) and the binding signal [9] was 1.5 fold enrichment (6-mer frequency, TF over GST control). For the same sequence, the binding signal [10] was 1.69 fold enrichment (6-mer frequency, TF over GST control), the binding signal [11] was 1.71 fold enrichment (6-mer frequency, TF over GST control) and the binding signal [12] was 1.85 fold enrichment (6-mer frequency, TF over GST control). The binding signal [13] was 2 fold enrichment (6-mer frequency, TF over GST control), the binding signal [14] was 1.64 fold enrichment (6-mer frequency, TF over GST control) and the binding signal [15] was 1.49 fold enrichment (6-mer frequency, TF over GST control). For the same sequence, the binding signal [16] was 1.78 fold enrichment (6-mer frequency, TF over GST control), the binding signal [17] was 1.6 fold enrichment (6-mer frequency, TF over GST control) and the binding signal [18] was 1.21 fold enrichment (6-mer frequency, TF over GST control). For the same sequence, the binding signal [19] was 1.86 fold enrichment (6-mer frequency, TF over GST control).
